# High-throughput results (PubChem)
# The full list was thinned out, with hits kept by preference.
# C diff growth – blocks growth of Clostridium difficile | Clostridium difficile clinical isolate growth, OD600, 24 h; active compounds read low | growth activity, negative = inhibition, % at 16 µg/mL (by protocol) | 86,000 tested, 0.25% active | AID 1259249;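 active = mean growth activity at or below -80% and every replicate also at or below -80%; inconclusive = mean at or below -80% but some replicate above -80%; inactive = mean growth activity above -80%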;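 also: 0% = DMSO wells and -100% = levofloxacin 16 µg/mL wells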
# T cruzi growth-1 – T. cruzi proliferation inhibition | 77,000 tested, 5.9% active | AID 624255 | T. cruzi beta-gal in NIH3T3, GalScreen luminescence, 90 h | inhibition, % at 8.34 µM;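 active = mean inhibition above about 93%, with at least 55% of replicates each passing it, limit read from the data, passing the limit was not always enough; inconclusive = only one of those two conditions holds; inactive = neither condition holds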
# T cruzi growth-2 – blocks T. cruzi growth in NIH3T3 host cells. inhibition, % at 8.35 µM. shares compounds with T cruzi growth-1. T. cruzi beta-gal in NIH3T3, GalScreen luminescence, 90 h. 5,600 tested, 72% active;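 active = mean replicate inhibition above about 95% and at least 55% of replicates individually reaching it, limit read from the data; inconclusive = only one of the two criteria is met; inactive = neither criterion is met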
# T cruzi growth-3 – blocks T. cruzi growth in NIH3T3 host cells. T. cruzi beta-gal in NIH3T3, GalScreen luminescence, 90 h. 5,600 tested, 21% active. inhibition, % at 2.09 µM. shares compounds with T cruzi growth-1;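 active = mean inhibition above about 95%, with at least 55% of replicates also reaching it, limit read from the data; inconclusive = meets just one of the two conditions; inactive = meets neither condition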;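 also: plate controls were neutral control median for no effect and positive control median for full effect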
# NIH3T3 tox – kills mouse NIH/3T3 fibroblasts | shares compounds with T cruzi growth-1 | NIH/3T3 viability, CellTiter-Glo ATP luminescence, 90 h | cytotoxicity (signal decrease), % at 8.35 µM | 5,600 tested, 14% active;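 active = mean signal decrease across replicates above about 35% based on untreated-well scatter, with enough replicates individually passing, limit read from the data; inconclusive = no rule stated though some were filed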;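 also: 0% = median of neutral control wells and 100% = median of positive control wells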
# 3T3 cytotox 2 – cytotoxicity in mouse NIH/3T3 fibroblasts | shares compounds with T cruzi growth-1 | NIH/3T3 viability, CellTiter-Glo ATP luminescence, 90 h | inhibition, % at 24.9 µM | 5,600 tested, 56% active | AID 651744;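 active = mean loss of cell viability signal at or above a set limit, and enough replicates individually reaching it; inconclusive = meets only the mean limit or only the replicate share; inactive = meets neither condition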;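 also: 0% = median of neutral control wells and 100% = median of positive control wells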
# * hit, by the source's call; ? = inconclusive; . = no result shown.
SMILES,C diff growth,T cruzi growth-1,T cruzi growth-2,T cruzi growth-3,NIH3T3 tox,3T3 cytotox 2
C[C@@H]1CN([C@H](C)CO)C(=O)c2cc(N(C)C)ccc2O[C@@H](C)CCCCO[C@H]1CN(C)C(=O)Nc1ccc(F)cc1,-5.6,73.3,.,.,.,.
C[C@@H]1CCCCO[C@@H](CN(C)Cc2ccc3c(c2)OCO3)[C@@H](C)CN([C@H](C)CO)C(=O)c2cc(NS(=O)(=O)c3ccc(Cl)cc3)ccc2O1,.,90.3,.,.,.,.
O=C(C[C@H]1CC[C@H](NC(=O)Nc2ccc(C(F)(F)F)cc2)[C@@H](CO)O1)NCCN1CCCC1,.,-22.1,.,.,.,.
C[C@H]1CN([C@@H](C)CO)C(=O)c2cccc(NC(=O)Nc3ccc4c(c3)OCO4)c2O[C@@H]1CN(C)Cc1ccc(Oc2ccccc2)cc1,3.3,91.5*,96.3*,63.2,-22.0,-28.4
C[C@@H]1CN([C@@H](C)CO)C(=O)Cc2cc(NC(=O)Nc3ccccc3)ccc2O[C@@H]1CN(C)Cc1ccncc1,.,56.6,.,.,.,.
CCCNC(=O)N1[C@@H](C#N)[C@@H](c2ccc(C#Cc3cccc(F)c3)cc2)[C@@H]1CO,-15.1,99.9*,102.6*,93.1,21.4,49.5*
CN(C)C(=O)C[C@@H]1C=C[C@H](NC(=O)NC2CCCCC2)[C@H](CO)O1,-1.0,.,.,.,.,.
Cc1ccccc1S(=O)(=O)N1[C@H](C#N)[C@H](c2ccc(-c3ccc(F)cc3)cc2)[C@H]1CO,10.7,101.5*,100.8*,90.9,?,30.8*
C[C@H](CO)N1C[C@H](C)[C@H](CN(C)C(=O)Nc2cccc3ccccc23)Oc2c(NC(=O)C3CCCCC3)cccc2C1=O,-5.8,-21.1,.,.,.,.
Cc1ccccc1S(=O)(=O)N1CC[C@H]2[C@H](CO)Nc3ccc(-c4ccc(F)cc4)cc3[C@H]21,46.5,24.7,.,.,.,.
CCC(=O)N(C)C[C@@H]1Oc2cc(C3=CCCCC3)ccc2S(=O)(=O)N([C@H](C)CO)C[C@H]1C,.,58.6,.,.,.,.
C[C@H]1CN([C@@H](C)CO)C(=O)c2cc(NC(=O)NC3CCCCC3)ccc2O[C@H]1CN(C)Cc1ccc2c(c1)OCO2,-3.8,?,104.4*,98.7*,?,41.3*
COCC#Cc1ccc([C@@H]2[C@H](CO)N3CCCCN(S(=O)(=O)c4cccc(OC)c4)C[C@@H]23)cc1,-4.1,106.5*,103.0*,38.1,32.1,44.9*
CC(C)C#Cc1ccc2c(c1)O[C@H](CN(C)Cc1ccncc1)[C@@H](C)CN([C@H](C)CO)S2(=O)=O,1.2,?,98.8*,101.0*,56.5*,102.6*
C[C@H](CO)N1C[C@H](C)[C@@H](CN(C)S(=O)(=O)c2ccc(Cl)cc2)OCCCC[C@H](C)Oc2ccc(NC(=O)NC3CCCCC3)cc2C1=O,-1.3,105.6*,108.7*,74.6,-10.2,-0.4
COc1ccccc1-c1ccc2c(c1)O[C@@H](CN(C)C(=O)c1ccccc1)[C@H](C)CN([C@@H](C)CO)S2(=O)=O,1.2,17.2,.,.,.,.
COc1cccc(CNC(=O)[C@H]2[C@H](CO)[C@H]3Cn4c(cccc4=O)[C@@H]2N3C(=O)C2CCCC2)c1,-1.2,.,.,.,.,.
O=C(CN1CCOCC1)NCC[C@H]1CC[C@@H](NS(=O)(=O)c2ccc(F)cc2)[C@H](CO)O1,.,59.9,.,.,.,.
COc1cccc(NC(=O)Nc2ccc3c(c2)C(=O)N(C)C[C@H](OC)[C@@H](C)CN(CC2CC2)[C@@H](C)CO3)c1,-1.0,.,.,.,.,.
COc1ccccc1NC(=O)N1CC(=O)N2[C@H](CO)[C@H](c3ccc(C#Cc4ccccc4)cc3)[C@@H]2C1,0.8,.,.,.,.,.
N#C[C@H]1[C@@H](c2ccc(C#CC3CC3)cc2)[C@H](CO)N1S(=O)(=O)c1ccccc1,4.5,101.3*,98.1*,112.7*,?,53.0*
CO[C@@H]1CN(C)C(=O)c2cc(NC(=O)C3CC3)ccc2OC[C@@H](C)N(Cc2cccc(F)c2)C[C@@H]1C,.,62.7,.,.,.,.
C[C@H]1CN([C@@H](C)CO)C(=O)c2cc(NC(=O)NC3CCCCC3)ccc2O[C@@H]1CN(C)Cc1ccc(Cl)c(Cl)c1,-8.9,49.7,.,.,.,.
C[C@@H]1CN([C@H](C)CO)C(=O)c2cc(NC(=O)Nc3ccccc3)ccc2O[C@@H](C)CCCCO[C@H]1CN(C)Cc1ccc(Cl)c(Cl)c1,18.7,67.8,.,.,.,.
Cc1ccccc1S(=O)(=O)N1[C@@H](C#N)[C@@H](c2ccc(-c3ccccc3)cc2)[C@@H]1CO,13.1,102.3*,101.4*,102.7*,49.8*,73.5*
SMILES,C diff growth,T cruzi growth-1,T cruzi growth-2,T cruzi growth-3,NIH3T3 tox,3T3 cytotox 2
Cc1ccc(S(=O)(=O)Nc2ccc3c(c2)C(=O)N([C@@H](C)CO)C[C@H](C)[C@@H](CN(C)Cc2ccc(C(=O)Nc4ccccc4N)cc2)OCCCC[C@@H](C)O3)cc1,28.6,.,.,.,.,.
CN(C)CC#Cc1ccc([C@@H]2[C@@H](CO)N3CCCCN(C(=O)Nc4ccccc4F)C[C@@H]23)cc1,4.5,34.0,.,.,.,.
C[C@@H]1CN([C@H](C)CO)C(=O)c2cc(C3=CCCC3)cnc2O[C@H]1CN(C)S(=O)(=O)c1cn(C)cn1,-1.1,51.6,.,.,.,.
COc1ccccc1S(=O)(=O)N(C)C[C@H]1Oc2cc(C#CCC(C)C)ccc2S(=O)(=O)N([C@H](C)CO)C[C@@H]1C,2.6,79.1,.,.,.,.
CC(C)C#Cc1ccc([C@H]2[C@@H](CO)N(C(=O)c3ccccn3)[C@H]2C#N)cc1,2.4,97.3*,97.8*,79.5,15.0,15.9
CC(=O)Nc1ccc2c(c1)C(=O)N(C)[C@H]1CC[C@H](CC(=O)NCC3CCCCC3)O[C@H]1CO2,1.6,33.5,.,.,.,.
O=C(C[C@H]1CC[C@@H]2[C@H](COC[C@@H](O)CN2S(=O)(=O)c2cccc(Cl)c2)O1)Nc1ccc(-c2ccccc2)cc1,6.2,103.4*,88.9,107.9*,51.9*,104.6*
C[C@@H]1CCCCO[C@H](CN(C)Cc2ccc(Cl)c(Cl)c2)[C@H](C)CN([C@@H](C)CO)C(=O)c2cc(NC(=O)Nc3ccc(F)cc3)ccc2O1,.,106.2*,99.1*,110.4*,7.6,?
O=C(c1ccc2c(c1)OCO2)N1CC[C@@H]2[C@@H](CO)Nc3ccc(C#Cc4ccccc4)cc3[C@@H]21,2.8,96.0,.,.,.,.
CC(C)CC#Cc1cnc2c(c1)C(=O)N([C@H](C)CO)C[C@@H](C)[C@@H](CN(C)Cc1ccccc1)O2,4.9,.,.,.,.,.
C[C@@H]1CN([C@H](C)CO)C(=O)c2cc(NC(=O)NC3CCCCC3)ccc2O[C@@H]1CN(C)Cc1ccc2c(c1)OCO2,-4.9,22.4,.,.,.,.
CN(C)C(=O)c1ccc(-c2ccc3c(c2)[C@H]2[C@H](CCN2C(=O)C2CC2)[C@H](CO)N3C)cc1,-8.5,17.5,.,.,.,.
C[C@@H]1CCCCO[C@H](CN(C)C(=O)NC2CCCCC2)[C@@H](C)CN([C@H](C)CO)C(=O)c2cc(NS(=O)(=O)c3ccccc3)ccc2O1,3.8,34.6,.,.,.,.
COc1cccc(-c2ccc3c(c2)O[C@H](CN(C)C(=O)c2ccccc2F)[C@H](C)CN([C@H](C)CO)S3(=O)=O)c1,-3.6,108.5*,105.3*,77.4,45.1*,74.2*
